Where “and” joins values, the source holds several entries; their conditions need not be identical. Equal entries are not always repeated. Results filed as inconclusive are left out. Entries that show only a call come without a potency. Calls of active or inactive are those of the source. Calls follow the shape of the dose curve; as a rule, active = well fitted inhibition curve with a large enough effect; inconclusive = small, poorly fitted or top-dose-only effect; inactive = no such curve, though single readings can be large or run the other way. Where a SMILES comes first, the peptide text is derived from it. [ ]: non-standard residue; d: D form. ξ: configuration not given here. ξPhe(βξ-Me) = CC(c1ccccc1)C(N)C(=O)O; GABA = NCCCC(=O)O

This test is described as follows: Primary qHTS for inhibitors of nuclear receptor binding SET domain protein 2 (NSD2) in an RCH-ACV wild type WT cells (2C) (AID 1645877). Also: nearly all actives have a fitted effect of over 70% in size. Particulars: RCH-ACV (leukaemia line) NSD2 WT (2C) viability, CellTiter-Glo, 72 h; series mostly up to 44.9 µM. An excerpt: Assay Provider: Jonathan D. Licht, MD
University of Florida College of Medicine, Gainesville, FL
Mutations in epigenetic regulators are common in relapsed pediatric acute lymphoblastic leukemia (ALL). Here, we uncovered the mechanism underlying the relapse of ALL driven by an activating mutation of the NSD2 histone methyltransferase (p.E1099K). […] Correction of this mutation restored glucocorticoid sensitivity. The transcriptional response to glucocorticoids was blocked in NSD2 mutant cells due to depressed glucocorticoid receptor (GR) levels and the failure of glucocorticoids to autoactivate GR expression. […] Pre-treatment of NSD2 p.E1099K cell lines and PDX samples with PRC2 inhibitors reversed glucocorticoid resistance in vitro and in vivo.
High-throughput drug screening of isogenic RCH-ACV cell lines was performed at the National Center for Advancing Translational Science (NCATS), National Institutes of Health as previously described (1). Briefly, isogenic RCH-ACV NSD2 p.E1099K mutant (9B) and WT cells (2C) were plated at 500 cells/well in a 1536-well plate with a 72-hour incubation with compounds prior to addition of CellTiter-Glo to assess cell viability. NCATS libraries screened include: NPC, MIPE 5.0, Kinase and NPACT. To determine compound activity in the qHTS assay, the concentration-response data for each sample was plotted and modeled by a four-parameter logistic fit yielding IC50 and efficacy (maximal response) values. The area under the curve (AUC) of the dose-response curve ensures both efficacy (magnitude of cell killing) and potency (concentration that elicits cell killing) are accounted for in the analysis of activity.
1. Tobie D Lee, Olivia W Lee, Kyle R Brimacombe, Lu Chen, Rajarshi Guha, Sabrina Lusvarghi, Bethilehem G Tebase, Carleen Klumpp-Thomas, Robert W Robey, Suresh V Ambudkar, Min Shen, Michael M Gottesman, Matthew D Hall. A High-Throughput Screen of a Library of Therapeutics Identifies Cytotoxic Substrates of P-glycoprotein. Mol Pharmacol. 2019, Nov;96(5):629-640.
Regarding `CC1CCC2C(C(=O)O)=CC3CC(C)(C)CC132` (stereo not given), the Potency entry is “inactive”. Turning to `O=C1[C@H](O[C@@H]2O[C@H](CO)[C@@H](O)[C@H](O)[C@H]2O)Oc2ccccc2N1O`, the Potency entry is “inactive”. The same measure, in the same setting: the entry for `O=c1c2ccccc2nc2n1CCC2O` (stereo not given) is “inactive”; for `COc1ccc([C@@H]2N[C@H](C(=O)O)Cc3c2[nH]c2ccccc32)cc1CN1CCN(c2ccccc2F)CC1` it is “inactive”. As to `CC(=O)OC(C)OC(=O)C(C)c1ccc(-c2ccccc2)c(F)c1` (stereo not given), the Potency entry is “inactive”. On to `C=C1[C@H]2[C@H](O[C@@H]3O[C@H](COC(=O)/C=C/c4cc(OC)c(O)c(OC)c4)[C@@H](O)[C@H](O)[C@H]3O)OC=C(C(=O)O)[C@H]2C[C@@H]1O`, for which the Potency entry was “inactive”.

For `CC1(CCC(=O)O)C(=O)C=CC23CC4CC(OC4(C)C2O)C13` (stereo not given), the Potency entry was “inactive”. For `COc1ccc([C@H]2Cc3cccc(O)c3C(=O)O2)cc1`, the Potency entry is “inactive”. Turning to `COc1cc(-c2cccc(O)c2)cc2c1OCO2`, the Potency entry was “inactive”.

Consider `C[C@@H]1CC[C@]2(C(=O)O[C@@H]3O[C@H](CO)[C@@H](O)[C@H](O)[C@H]3O)CC[C@]3(C)C(=CCC4[C@@]5(C)C[C@@H](O)[C@H](O)C(C)(C)C5CC[C@]43C)C2[C@]1(C)O` (stereo not given in full), for which the Potency entry is “inactive”.

Consider `CC(=C/C(=O)O)/C=C/[C@]1(O)[C@@]2(C)CO[C@]1(C)C[C@H](O[C@@H]1O[C@H](CO)[C@@H](O)[C@H](O)[C@H]1O)C2`, for which the Potency result is “inactive”. Take `COC1CC(=O)CCC(C)OC(=O)CC1O` (stereo not given): the Potency entry is “inactive”. For `C/C=C/C=C/C=C/C(=O)O[C@@H]1[C@@H](OC)C2=C(C(=O)N(C(C)C(=O)O)C2)[C@@]2(C)CCCC(C)(C)[C@H]12` (stereo not given in full), the Potency entry was “inactive”. Take `CC1=CC(=O)C2C(C)(C)CC(O)CC2(C)C1CO` (stereo not given): the Potency entry was “inactive”. `COc1cc(C/C(=C/NC(C)=O)N(CC(=O)Cc2ccccc2)C(C)=O)cc2c1OCO2`: the Potency result was “inactive”. As to `CO[C@@H]1COCC[C@@H]1N[C@@H]1CC[C@@](C(=O)N2CCc3ncc(C(F)(F)F)cc3C2)(C(C)C)C1`, the Potency entry is “inactive”. As to `CC(C)CC1NC(=O)C(C(C)c2ccccc2)NC(=O)C(C(C)C)NC(=O)C(C)NC(=O)CCCNC(=O)C(Cc2c[nH]c3ccccc23)NC(=O)C(C)NC1=O` (stereo not drawn) (cyclo([GABA]AV[ξPhe(βξ-Me)]LAW); configuration not given here), the Potency result was “inactive”. As to `OC[C@H]1O[C@@H](Oc2cc(O)cc(-c3cc4ccc(O)cc4o3)c2)[C@H](O)[C@@H](O)[C@@H]1O`, the Potency entry was “inactive”. Same read-out and setting: to `CC1(C)O[C@@]2(C)CC[C@@H]1C[C@@H]2OC1OC(CO)C(O)C(O)C1O` (stereo not given in full) belongs “inactive”; to `COC(=O)C1=CO[C@@H](O[C@@H]2O[C@H](CO[C@@H]3O[C@H](COC(=O)/C=C/c4ccc(O)cc4)[C@@H](O)[C@H](O)[C@H]3O)[C@@H](O)[C@H](O)[C@H]2O)[C@@H]2C(CO)=CC[C@H]12`, “inactive”; to `O=C(O)[C@H]1CCCC[C@H]1C(=O)N1CCc2ccccc2[C@H]1CN1C(=O)c2ccccc2C1=O`, “inactive”. On to `COC(=O)[C@@]1(O)C=CC[C@@H]2[C@@]3(C)C[C@@H](c4ccoc4)OC(=O)[C@H]3CC[C@]21C`, for which the Potency entry was “inactive”. As for `CC1CCC2C(C(=O)O)=CC3C(O)C(C)(C)CC123` (stereo not given), the Potency result is “inactive”. With `CCc1cc2c(=O)c(-c3nc4ccccc4s3)coc2c(CN2CCCCC2)c1O`, the Potency entry is “inactive”. With `CC(=O)NC(CCC(=O)O)C(=O)NCCc1ccc(O)cc1` (stereo not given), the Potency entry was “inactive”. Same read-out and setting: the entry for `CC[C@H](C)/C=C(C)/C=C/C(=O)Cc1cc(O)c(C)c(O)c1C=O` is “inactive”. In the case of `CN[C@@H]1[C@@H](O)[C@@H](O[C@@H]2[C@@H](O)[C@H](O[C@H]3O[C@H](CN)[C@@H](O)[C@H](O)[C@H]3O)[C@@H](N)C[C@H]2NC(=O)[C@@H](O)CN)OC[C@]1(C)O`, the Potency result was “inactive”. `O=C(c1ccc(NS(=O)(=O)c2cccc3cccnc23)cc1)N1CCN(CC2CC2)CC1`: the Potency result is “inactive”. For the compound `CC[C@H](/C=C/[C@@H](C)[C@H]1CC[C@H]2[C@@H]3CC=C4C[C@@H](O)CC[C@]4(C)[C@H]3CC[C@]12C)C(C)C`, the outcome was “inactive [at 4.96 µM]”.

As to `COc1c(C)c(C(=O)c2ccc(N)c(C(=O)O)c2)n2ccccc12`, the Potency result is “inactive”. On the same count and under the same terms, the entry for `CCC(C)/C=C(C)/C=C/C1=CC2=C(Cl)C(=O)C(C)(OC(C)=O)C(=O)C2=CN1CCCC(=O)O` (stereo not given) is “inactive”; for `NS(=O)(=O)OC[C@@H]1C[C@@H](n2ccc3c(N[C@H]4CCc5ccccc54)ncnc32)C[C@@H]1O` it is 365 nM (active) and 515 nM (active) and 525 nM (active); for `COCCCNCC1COc2ccccc2O1` (stereo not given) it is “inactive”. As to `COC(=O)C1=CO[C@@H](O[C@@H]2O[C@H](COC(=O)/C=C/c3cc(OC)c(O)c(OC)c3)[C@@H](O)[C@H](O)[C@H]2O)[C@@H]2C(CO)=CC[C@H]12`, the Potency entry was “inactive”. For `O=C(O[C@@H]1O[C@H](CO)[C@@H](O)[C@H](O)[C@H]1O)c1c(O)cc(O)cc1/C=C/c1ccccc1`, the Potency result was “inactive”. On the same count and under the same terms, to `C=C1C[C@]23C[C@H]1CC[C@H]2[C@@]12C=C[C@H](O)[C@@](C)(C(=O)O1)[C@H]2[C@@H]3C(=O)O` belongs “inactive”.

`CC1=C2[C@@H]([C@H](C)CC[C@H]2/C=C(\C)C(=O)O)[C@H](O)C1`: the Potency entry is “inactive”.

`COC(=O)C1=CO[C@@H](O[C@@H]2O[C@H](CO)[C@@H](O)[C@H](O)[C@H]2O)[C@@H]2[C@@H](C(=O)OC)[C@@H](O)C(O)[C@H]12` (stereo not given in full): the Potency entry was “inactive”. `CC(C)(O)c1ccc2c(c1)C(=O)CC1[C@](C)(CO)CCC[C@]21C` (stereo not given in full): the Potency result was “inactive”. As to `CC1=C(C)C(=O)OC(C(C)(O)C2CCC3C4CC=C5CC(OC6OC(COC7OC(CO)C(O)C(O)C7O)C(O)C(O)C6O)CC(O)C5(C)C4CCC32C)C1` (stereo not given), the Potency entry was “inactive”.

These data come from PubChem BioAssay (NCATS).
